# Pf apPOL block – Pf-apPOL DNA polymerase inhibition; Recombinant Pf-apPOL, molecular beacon fluorescence, 1.5 h; inhibition, % at 10 µM; hit rate 0.25% among 210,000; AID 1794808
# mHTT CaM bind – disrupts binding of mutant huntingtin to calmodulin; hit rate 3.6% among 190,000; AlphaScreen His-mHTT/GST-CaM binding, luminescence; P42858; inhibition, % at 15 µM;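 also: 0% = both proteins with DMSO and 100% = one protein alone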
# Active calls of the source: *; . = no result shown. Shown is part of a subset that was picked to be rich in hits. Rule as the data show it: active = inhibition above about 50%; inactive = the rest.
SMILES,Pf apPOL block,mHTT CaM bind
Cc1ccc(NC(=O)N2CCC(n3cnc4ccccc4c3=O)CC2)cc1C,-4,-5
COc1cccc(CNC(=O)N2CC3CCCN3c3ccccc32)c1 (stereo not given),0,66*
CCc1ccc(N=Cc2cc(Br)ccc2O)cc1,3,-2
CCN(CC)CCC(c1ccc(N(C)C)cc1)c1c(OC)cc(OC)c2c(C)cc(=O)oc12 (stereo not given),-1,94*
Cc1ccccc1-n1c(=O)n(C2CC2)c(=O)c2c1ncn2Cc1ccccc1,-7,-6
Cc1ccc(N2C=NS(=O)(=O)c3cccnc32)c(F)c1,-5,-3
CC1=NN(c2ccccc2)C(=O)/C1=C/c1ccc(-c2cccc(C(=O)O)c2)o1,-12,76*
CC(C)C[C@@H](COCc1ccc(C(F)(F)F)cc1)N1CCN(C(=O)c2ccc(C(F)(F)F)cc2)CCC1=O,-4,93*
CCN(CC)c1ccc(C2Nc3ccc4ncccc4c3C3=C2C(=O)CC(C)(C)C3)cc1 (stereo not given),0,62*
COc1ccc(N2CC(c3nnc(NC(=O)c4cccc(Cl)c4)o3)CC2=O)cc1 (stereo not given),-2,56*
Cc1cc(C2C(C#N)=C(N)N(c3cccnc3)C3=C2C(=O)CC(c2ccccc2)C3)c(C)s1 (stereo not given),-6,58*
CN(C)c1ccc(NC(=O)c2ccc(Br)cc2)cc1,7,7
Cc1nn2c(NCc3ccccn3)c3c(nc2c1-c1ccccc1)CCCC3,1,63*
O=C(c1ccncc1)N(c1ccc2oc3c(c2c1)CCCC3)S(=O)(=O)c1ccc(F)cc1,3,58*
COc1c(Cl)cc(C(=O)Nc2ccccc2C)cc1Cl,-2,-9
Cc1ccc(-c2csc(=Nc3ccccc3)n2CCCN(C)C)cc1,4,73*
COc1cc(NC(=O)Oc2ccccc2)ccc1N1CCCCC1=O,-13,-2
CCCc1cc(C2CCCN2Cc2cc(Br)ccc2O)no1 (stereo not given),4,-14
O=C(NC(/C=C/c1ccccc1)c1cc([N+](=O)[O-])c2cccnc2c1O)C1CCCCC1 (stereo not given),10,30
CN1C(=O)C(O)(CC(=O)c2ccccn2)c2cc(Br)ccc21 (stereo not given),-6,2
O=C1N=C(N2CCCC2)S/C1=C/C=C/c1ccccc1,-2,76*
CCn1cc(CC(=O)N2CCN(c3ccccc3)CC2)c2cccnc21,-5,13
Cc1ccc2c(c1)C1C=CCC1C(c1ccccc1Cl)N2 (stereo not given),-8,83*
Cc1ccc(C2=NNC(C(O)C(O)C(O)C(C)O)S2)cc1 (stereo not given),.,-2
N#CC1=C(N)Oc2n[nH]c(C34CC5CC(CC(C5)C3)C4)c2C1c1ccc(O)cc1 (stereo not given),8,29
SMILES,Pf apPOL block,mHTT CaM bind
CCOc1cc2c(c([N+](=O)[O-])c1)NC(c1ccccc1)C1CC=CC21 (stereo not given),-2,57*
Cc1ccc(C(=O)Nc2cc(F)c3nc(N4CCOCC4)ccc3c2)cc1,1,-4
Cc1ccccc1NC(=O)c1cccnc1N(C)C,2,-1
CN1C(=O)c2ccccc2Oc2ccc(NC(=O)c3cccs3)cc21,-4,19
N#Cc1ccccc1NC(=O)C(=O)NCC(O)Cc1ccccc1 (stereo not given),-7,-6
CCn1c(=O)c2c(ncn2C(C)c2ccccc2)n(-c2cccc(F)c2)c1=O (stereo not given),3,0
CNCC(O)Cn1c2ccccc2c2ccccc21 (stereo not given),4,13
O=C(NCc1ccccn1)C1Cc2ccccc2N2CCN(c3ccccc3)CC12 (stereo not given),-12,38
O=C(O)CCCCCN1CCN(c2ccccc2)CC1,-2,.
CCC1=NN(C(=O)c2ccc([N+](=O)[O-])cc2)C(O)(c2ccccc2)C1 (stereo not given),-3,48
CCCCN(C)S(=O)(=O)c1ccc(F)c(C(=O)Nc2cc(Cl)ccc2OC)c1,-18,-16
Cc1ccc(-c2cc(-c3ccccc3Cl)[nH]n2)c(O)c1,-3,65*
Fc1ccc(C2CC(c3ccc(I)cc3)Nc3ncnn32)cc1 (stereo not given),-4,31
Cc1cccc(-c2nccc(C3CCCN(C(=O)Cc4cccc(F)c4)C3)n2)c1 (stereo not given),-4,46
CCc1ccc(OCCCC(=O)O)cc1,-5,1
Cc1cccc(CNC(=O)c2nn(C)c3c2CN(C(=O)C2CC2)CC3)c1,-7,6
CC1=Nc2cc(C(=O)NCCN3CCOCC3)ccc2Sc2ccc(Cl)cc21,-20,39
CCN(CC)c1ccc(CNc2ccc3c(c2)ncn3CC)cc1,-2,94*
CC(=NNc1nnc(-c2ccccc2)c(-c2ccccc2)n1)c1ccco1,-3,.
O=c1nc2n(-c3cccc(F)c3)c3ccc([N+](=O)[O-])cc3cc-2c(=O)[nH]1,10,8
COc1cc(NCc2ccc3c(c2)Cc2ccccc2-3)cc(OC)c1OC,6,59*
Cc1ccc(C(=O)NN(C)C)o1,.,-3
COc1ccc(C2=N/C(=C\c3c(F)cccc3Cl)C(=O)O2)c(Cl)c1,-8,-2
COc1ccc(/C=C(\C#N)c2[nH]nc(N)c2C#N)cc1Br,0,69*
CN(C)C(=O)NC(Nc1cccc([N+](=O)[O-])c1)C(Cl)(Cl)Cl (stereo not given),-2,0
SMILES,Pf apPOL block,mHTT CaM bind
Cc1ccc(-c2[nH]c3ccccc3c2C)cc1[N+](=O)[O-],0,64*
O=[N+]([O-])c1ccc(C2Nc3c(O)ccc(Br)c3C3C=CCC32)cc1 (stereo not given),-10,100*
Cc1[nH]nc2c1C(c1ccco1)CC(c1ccco1)=C2 (stereo not given),.,65*
CC(=O)Nc1nc(-c2ccc(F)c(F)c2)cs1,-4,0
CCC(=O)N(C)CC(=O)N1N=C(c2ccc(C)c(C)c2)CC1c1ccccc1 (stereo not given),1,56*
COc1cccc(-c2nc(-c3ccsc3)c(-c3ccccc3)[nH]2)c1OC,-5,44
CC(C)CNC(=O)N1CCc2c(c(-c3nc(Cc4ccccc4)no3)nn2C)C1,-4,14
Cc1ccc(-c2nnc(N3CCC(C(=O)NCCN4CCOCC4)CC3)o2)cc1,-2,7
CCCN1CCC(=O)N([C@H](CSc2ccc(C)cc2)c2ccccc2)CC1,-2,6
COc1ccc(OC)c(Nc2nc(-c3sc(N)nc3C)cs2)c1,-11,81*
Cc1cc(-c2nnc(NC(=O)c3ccc(S(=O)(=O)N(C)C)cc3)o2)c(C)o1,-50,58*
O=[N+]([O-])c1cccc(C2NCCC3(O)CCCCC23)c1 (stereo not given),0,-13
O=C1CCN(CCc2ccccc2)CCN1[C@H](COc1ccccc1)Cc1ccccc1,-4,98*
CCCCNc1ncnc2c1c(-c1ccccc1)cn2-c1ccccc1,0,38
CCc1onc(C)c1C1CCCN1C(=O)c1c(Cl)cnn1CC (stereo not given),-2,-2
Cc1ccsc1CN1CCN(c2ccccc2Cl)CC1,-14,-17
COc1cnn(Cc2ccccc2)c(=O)c1Cl,-8,-2
O=C(NCc1ccccn1)/C(=C\c1ccccc1Cl)c1ccccc1,4,14

# High-throughput results from PubChem.
